Several values for one entry are separate records, joined by “and”; a condition that tells them apart may be missing. Identical values can stand only once. The whole screen tested about 5,500 compounds, of which about 2,000 (36%) were called active. Another 18% or so got no clear call; they are omitted. Rule as the data show it: active = normalized growth mostly below about 0.91 (no sharp cut-off); inconclusive = no clear call, values can overlap the other calls; inactive = mostly above about 0.92. The list shows a part of the results.
Experiment: chemical genetic growth profiling, strain panel (AID 1159580);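 also: tested at 20 µM; growth read once vehicle control cultures reached saturation at 30 °C; 1 = growth at the plate median or of vehicle wells; lower values mean less growth of the strain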
Settings: S. cerevisiae deletion strains, growth OD

Measured: normalized growth

Cc1ccc(C(=O)c2ccc(CC(=O)O)n2C)cc1
inactive: locus YAL021C, strain ccr4, stronger effect = lower value 1.03 | locus YAL026C, strain drs2, stronger effect = lower value 1.02 | locus YAL030W, strain snc1, stronger effect = lower value 1.01 | locus YBL061C, strain skt5, stronger effect = lower value 1.01 | locus YBR009C, strain hhf1, stronger effect = lower value 0.973 | locus YBR021W, strain FUR4, stronger effect = lower value 1.01 | locus YBR023C, strain chs3, stronger effect = lower value 1 | locus YBR229C, strain ROT2, stronger effect = lower value 1 | locus YBR231C, strain swc5, stronger effect = lower value 1.02 | locus YBR279W, strain paf1, stronger effect = lower value 1 | locus YCL011C, strain gbp2, stronger effect = lower value 0.999 | locus YCL016C, strain dcc1, stronger effect = lower value 0.996 | locus YCL029C, strain bik1, stronger effect = lower value 0.968 | locus YCL061C, strain MRC1, stronger effect = lower value 0.995 | locus YCL069W, strain vba3, stronger effect = lower value 0.986 | locus YCR088W, strain abp1, stronger effect = lower value 1 | locus YDL005C, strain med2, stronger effect = lower value 1.03 | locus YDL035C, strain GPR1, stronger effect = lower value 1.01 | locus YDL040C, strain nat1, stronger effect = lower value 1.01 | locus YDL074C, strain BRE1, stronger effect = lower value 1.01 | locus YDL101C, strain DUN1, stronger effect = lower value 1.01 | locus YDL134C, strain PPH21, stronger effect = lower value 0.996 | locus YDL185W, strain tfp1, stronger effect = lower value 0.977 | locus YDL192W, strain arf1, stronger effect = lower value 0.98 | locus YDR001C, strain nth1, stronger effect = lower value 1 | locus YDR069C, strain doa4, stronger effect = lower value 0.999 | locus YDR101C, strain arx1, stronger effect = lower value 0.985 | locus YDR137W, strain rgp1, stronger effect = lower value 1 | locus YDR150W, strain NUM1, stronger effect = lower value 1.01 | locus YDR159W, strain sac3, stronger effect = lower value 0.956 | locus YDR162C, strain NBP2, stronger effect = lower value 0.995 | locus YDR195W, strain ref2 1.03 | locus YDR297W, strain sur2, stronger effect = lower value 0.991 | locus YDR318W, strain mcm21, stronger effect = lower value 0.956 | locus YDR334W, strain swr1, stronger effect = lower value 1.01 | locus YDR335W, strain msn5, stronger effect = lower value 1.01 | locus YDR388W, stronger effect = lower value 0.972 | locus YDR392W, strain spt3, stronger effect = lower value 0.88 | locus YDR502C, strain sam2, stronger effect = lower value 0.97 | locus YEL003W, strain gim4, stronger effect = lower value 1.01 | locus YEL037C, strain rad23, stronger effect = lower value 0.999 | locus YEL061C, strain CIN8 (second series), stronger effect = lower value 0.999 | locus YEL061C, strain CIN8, stronger effect = lower value 0.998 | locus YER015W, strain faa2, stronger effect = lower value 1.01 | locus YER016W, strain bim1, stronger effect = lower value 0.999 | locus YER110C, stronger effect = lower value 0.969 | locus YER111C, strain swi4, stronger effect = lower value 1.01 | locus YER155C, strain BEM2 (second series), stronger effect = lower value 0.957 | locus YER155C, strain BEM2, stronger effect = lower value 0.996 | locus YER167W, strain BCK2, stronger effect = lower value 0.998 | locus YFR010W, strain ubp6, stronger effect = lower value 0.997 | locus YGL078C, strain dbp3, stronger effect = lower value 0.977 | locus YGL086W, strain mad1, stronger effect = lower value 0.985 | locus YGL167C, strain pmr1, stronger effect = lower value 1.01 | locus YGL173C, strain kem1, stronger effect = lower value 0.985 | locus YGL227W, strain vid30, stronger effect = lower value 1 | locus YGL240W, strain doc1, stronger effect = lower value 1.01 | locus YGL248W, strain PDE1, stronger effect = lower value 1.02 | locus YGL253W, strain hxk2, stronger effect = lower value 0.992 | locus YGR078C, strain PAC10, stronger effect = lower value 1 | locus YGR135W, strain pre9, stronger effect = lower value 0.97 | locus YGR229C, strain SMI1, stronger effect = lower value 1.01 | locus YGR252W, strain gcn5, stronger effect = lower value 0.975 | locus YHR013C, strain ard1, stronger effect = lower value 1.03 | locus YHR027C, strain rpn1, stronger effect = lower value 1.01 | locus YHR030C, strain SLT2, stronger effect = lower value 1 and 0.957 | locus YHR079C, strain IRE1 (second series), stronger effect = lower value 0.964 | locus YHR079C, strain IRE1, stronger effect = lower value 0.976 | locus YHR094C, strain hxt1, stronger effect = lower value 0.973 | locus YHR129C, strain ARP1, stronger effect = lower value 1 | locus YHR142W, strain chs7, stronger effect = lower value 1.02 | locus YHR200W, strain rpn10, stronger effect = lower value 0.979 | locus YIL066C, strain RNR3, stronger effect = lower value 1 | locus YIL073C, strain SPO22, stronger effect = lower value 0.924 | locus YIL125W, strain kgd1, stronger effect = lower value 0.985 | locus YIR030C, strain dcg1, stronger effect = lower value 0.978 | locus YJL092W, strain hpr5, stronger effect = lower value 1.02 | locus YJL095W, strain BCK1 (second series), stronger effect = lower value 1.02 | locus YJL095W, strain BCK1, stronger effect = lower value 1.01 and 0.969 | locus YJL115W, strain asf1, stronger effect = lower value 1.03 | locus YJL129C, strain trk1, stronger effect = lower value 1.02 | locus YJL134W, strain LCB3, stronger effect = lower value 1 | locus YJL154C, strain vps35, stronger effect = lower value 1.01 | locus YJL164C, strain tpk1, stronger effect = lower value 0.997 | locus YJL166W, strain qcr8, stronger effect = lower value 1.02 | locus YJL168C, strain set2, stronger effect = lower value 0.975 | locus YJL187C, strain SWE1 (second series), stronger effect = lower value 1 | locus YJR043C, strain POL32, stronger effect = lower value 0.995 | locus YJR066W, strain TOR1, stronger effect = lower value 0.929

Reference: PubChem BioAssay AID1159580 (chemical genetic matrix, 2015)
